From paper PMC7862700, “An all-to-all approach to the identification of sequence-specific readers for epigenetic DNA modifications on cytosine”

What was measured:
Assay in all cases: DAPPL (digital affinity profiling via proximity ligation, sequencing); 10 mM Tris-HCl pH 7.5, 50 mM NaCl, 1 mM DTT, 4% glycerol, room temperature, 30 min; GST-TFs on glutathione beads, 16-mer random dsDNA library, 0.1% formaldehyde crosslink after washing; high values mean tight binding
FEV = target: T1, FEV (Homo sapiens, UniProt Q99581 1-238); settings: protein: recombinant; tags: N-terminal GST; dsDNA, one strand shown
T1 sequence: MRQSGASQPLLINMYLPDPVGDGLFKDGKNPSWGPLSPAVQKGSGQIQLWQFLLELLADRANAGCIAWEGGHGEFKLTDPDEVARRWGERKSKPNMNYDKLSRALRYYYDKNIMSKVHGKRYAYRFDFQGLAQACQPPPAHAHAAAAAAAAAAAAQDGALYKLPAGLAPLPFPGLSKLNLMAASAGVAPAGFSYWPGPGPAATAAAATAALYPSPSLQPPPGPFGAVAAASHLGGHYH
How it was run: (§1)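 Pools of DNA-barcoded human transcription factors, expressed in yeast as GST fusions on glutathione beads and combined with a tag-only sample, were incubated with 200 nmole of a 16-mer random double-stranded DNA library. Incubation took 30 min at room temperature in Tris/NaCl/DTT/glycerol buffer and was followed by washing, 0.1% formaldehyde crosslinking, proximity ligation (BsaI/T4 ligase, 1 h, 37 °C), PCR amplification and sequencing on an Illumina NextSeq500. Binding signal is the ratio of a hexamer's read frequency for a factor to its frequency for the tag-only sample.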

ETV5 = ETV5 (Homo sapiens, UniProt P41161 1-510); settings: protein: recombinant; tags: N-terminal GST; dsDNA, one strand shown
Sequence of ETV5 (P41161 whole entry): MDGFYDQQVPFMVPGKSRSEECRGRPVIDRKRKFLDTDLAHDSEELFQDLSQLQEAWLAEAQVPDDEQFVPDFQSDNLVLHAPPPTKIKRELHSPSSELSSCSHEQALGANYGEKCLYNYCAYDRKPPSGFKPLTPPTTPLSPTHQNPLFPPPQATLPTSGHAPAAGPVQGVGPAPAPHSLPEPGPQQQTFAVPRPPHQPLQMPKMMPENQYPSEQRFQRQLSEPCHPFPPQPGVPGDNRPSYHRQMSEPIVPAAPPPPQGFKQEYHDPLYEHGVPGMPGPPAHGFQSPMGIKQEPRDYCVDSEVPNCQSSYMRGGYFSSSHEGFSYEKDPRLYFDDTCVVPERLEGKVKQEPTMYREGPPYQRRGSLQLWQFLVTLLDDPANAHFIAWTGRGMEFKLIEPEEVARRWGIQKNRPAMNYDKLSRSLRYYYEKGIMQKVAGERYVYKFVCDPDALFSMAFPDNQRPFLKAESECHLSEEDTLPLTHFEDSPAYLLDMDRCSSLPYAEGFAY
How it was run: as §1

HSF1 = HSF1 (Homo sapiens, UniProt Q00613 1-529); settings: protein: recombinant; tags: N-terminal GST; chain copies: 3; dsDNA, one strand shown
Sequence of HSF1 (Q00613 whole entry): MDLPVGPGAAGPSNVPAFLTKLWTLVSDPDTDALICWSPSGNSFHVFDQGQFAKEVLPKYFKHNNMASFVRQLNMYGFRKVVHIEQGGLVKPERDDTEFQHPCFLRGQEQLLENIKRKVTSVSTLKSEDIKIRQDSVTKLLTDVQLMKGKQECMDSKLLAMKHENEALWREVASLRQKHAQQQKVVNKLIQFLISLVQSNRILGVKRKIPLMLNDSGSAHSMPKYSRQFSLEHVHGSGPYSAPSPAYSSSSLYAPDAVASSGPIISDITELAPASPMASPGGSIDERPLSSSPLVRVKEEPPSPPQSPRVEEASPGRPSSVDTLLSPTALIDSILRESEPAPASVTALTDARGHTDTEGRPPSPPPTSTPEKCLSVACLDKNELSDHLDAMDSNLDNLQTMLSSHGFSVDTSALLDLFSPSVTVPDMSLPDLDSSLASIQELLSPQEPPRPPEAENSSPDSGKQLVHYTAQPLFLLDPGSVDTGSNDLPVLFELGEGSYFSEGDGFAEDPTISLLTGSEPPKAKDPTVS
How it was run: as §1

SPIC = target: T2, SPIC (Homo sapiens, UniProt Q8N5J4 1-248); settings: protein: recombinant; tags: N-terminal GST; dsDNA, one strand shown
T2 sequence: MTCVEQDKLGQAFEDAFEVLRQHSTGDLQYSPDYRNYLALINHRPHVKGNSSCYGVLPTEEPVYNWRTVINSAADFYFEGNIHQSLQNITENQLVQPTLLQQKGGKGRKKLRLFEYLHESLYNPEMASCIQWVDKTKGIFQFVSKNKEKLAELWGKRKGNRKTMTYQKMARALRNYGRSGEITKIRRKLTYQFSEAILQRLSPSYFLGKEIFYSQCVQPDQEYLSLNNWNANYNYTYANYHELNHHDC
How it was run: as §1

ELF4 = ELF4 (Homo sapiens, UniProt Q99607 1-663); settings: protein: recombinant; tags: N-terminal GST; dsDNA, one strand shown
Sequence of ELF4 (Q99607 whole entry): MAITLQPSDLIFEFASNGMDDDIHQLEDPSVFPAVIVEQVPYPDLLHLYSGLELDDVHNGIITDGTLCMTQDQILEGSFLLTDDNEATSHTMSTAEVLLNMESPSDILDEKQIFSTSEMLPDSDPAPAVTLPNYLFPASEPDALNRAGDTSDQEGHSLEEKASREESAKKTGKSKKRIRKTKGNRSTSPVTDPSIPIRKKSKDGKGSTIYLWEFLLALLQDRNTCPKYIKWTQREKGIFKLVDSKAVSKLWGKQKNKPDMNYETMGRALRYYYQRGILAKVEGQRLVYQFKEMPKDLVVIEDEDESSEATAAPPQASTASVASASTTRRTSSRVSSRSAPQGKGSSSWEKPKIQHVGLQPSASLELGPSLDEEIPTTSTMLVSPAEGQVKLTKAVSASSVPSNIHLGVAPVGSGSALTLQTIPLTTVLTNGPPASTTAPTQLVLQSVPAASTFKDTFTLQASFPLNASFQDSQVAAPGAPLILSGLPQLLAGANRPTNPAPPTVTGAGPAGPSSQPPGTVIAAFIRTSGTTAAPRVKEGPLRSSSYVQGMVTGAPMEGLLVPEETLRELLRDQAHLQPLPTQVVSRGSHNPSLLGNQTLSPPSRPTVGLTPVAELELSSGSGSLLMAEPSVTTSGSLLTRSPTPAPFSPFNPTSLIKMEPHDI
How it was run: as §1

ELK4 = target: T3, ELK4 (Homo sapiens, UniProt P28324-2 1-405); settings: protein: recombinant; tags: N-terminal GST; dsDNA, one strand shown
T3 sequence: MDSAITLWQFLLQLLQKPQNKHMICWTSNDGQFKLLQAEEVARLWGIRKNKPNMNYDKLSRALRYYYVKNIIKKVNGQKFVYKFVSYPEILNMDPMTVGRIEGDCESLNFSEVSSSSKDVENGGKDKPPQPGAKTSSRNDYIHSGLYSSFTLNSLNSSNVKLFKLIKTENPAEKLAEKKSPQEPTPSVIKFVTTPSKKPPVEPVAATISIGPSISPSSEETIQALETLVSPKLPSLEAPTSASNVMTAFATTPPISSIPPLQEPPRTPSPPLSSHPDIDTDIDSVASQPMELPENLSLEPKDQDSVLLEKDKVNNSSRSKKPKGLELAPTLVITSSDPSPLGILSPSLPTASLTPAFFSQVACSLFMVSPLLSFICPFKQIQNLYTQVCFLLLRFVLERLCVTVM
How it was run: as §1

ETV2 = target: T4, ETV2 (Homo sapiens, UniProt O00321 1-342); settings: protein: recombinant; tags: N-terminal GST; dsDNA, one strand shown
T4 sequence: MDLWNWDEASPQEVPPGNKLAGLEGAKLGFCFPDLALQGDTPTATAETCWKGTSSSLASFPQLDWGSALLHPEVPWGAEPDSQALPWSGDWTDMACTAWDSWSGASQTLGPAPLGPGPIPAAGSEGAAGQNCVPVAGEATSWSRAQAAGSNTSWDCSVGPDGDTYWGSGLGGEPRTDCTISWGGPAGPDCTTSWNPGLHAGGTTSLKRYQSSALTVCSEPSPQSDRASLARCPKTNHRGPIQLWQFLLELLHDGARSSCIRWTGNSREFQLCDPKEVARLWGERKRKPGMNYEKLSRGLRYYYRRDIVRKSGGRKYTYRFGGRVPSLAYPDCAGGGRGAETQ
How it was run: as §1

ELF3 = target: T5, ELF3 (Homo sapiens, UniProt P78545 1-371); settings: protein: recombinant; tags: N-terminal GST; dsDNA, one strand shown
T5 sequence: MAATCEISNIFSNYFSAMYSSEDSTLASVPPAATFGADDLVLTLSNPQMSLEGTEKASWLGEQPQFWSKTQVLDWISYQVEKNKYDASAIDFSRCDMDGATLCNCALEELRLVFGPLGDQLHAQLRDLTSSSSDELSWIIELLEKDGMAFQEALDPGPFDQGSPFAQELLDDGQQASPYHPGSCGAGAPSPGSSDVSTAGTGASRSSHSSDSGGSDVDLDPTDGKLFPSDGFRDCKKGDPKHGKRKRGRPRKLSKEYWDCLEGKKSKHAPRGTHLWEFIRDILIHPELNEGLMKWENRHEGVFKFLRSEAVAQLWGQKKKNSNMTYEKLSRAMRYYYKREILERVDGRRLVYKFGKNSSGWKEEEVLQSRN
How it was run: as §1

CRX = CRX (Homo sapiens, UniProt O43186 1-299); settings: protein: recombinant; tags: N-terminal GST; dsDNA, one strand shown
Sequence of CRX (O43186 whole entry): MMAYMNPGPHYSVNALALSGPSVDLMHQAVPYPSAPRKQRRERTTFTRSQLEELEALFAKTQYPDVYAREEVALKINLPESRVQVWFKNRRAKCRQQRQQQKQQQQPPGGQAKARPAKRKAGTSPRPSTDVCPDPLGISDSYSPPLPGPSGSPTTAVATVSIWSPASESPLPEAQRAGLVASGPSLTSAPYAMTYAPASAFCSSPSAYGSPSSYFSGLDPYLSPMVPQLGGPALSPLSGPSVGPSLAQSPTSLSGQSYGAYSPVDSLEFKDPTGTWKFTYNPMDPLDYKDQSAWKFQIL
How it was run: as §1

ETV1 = ETV1 (Homo sapiens, UniProt P50549 1-477); settings: protein: recombinant; tags: N-terminal GST; dsDNA, one strand shown
Sequence of ETV1 (P50549 whole entry): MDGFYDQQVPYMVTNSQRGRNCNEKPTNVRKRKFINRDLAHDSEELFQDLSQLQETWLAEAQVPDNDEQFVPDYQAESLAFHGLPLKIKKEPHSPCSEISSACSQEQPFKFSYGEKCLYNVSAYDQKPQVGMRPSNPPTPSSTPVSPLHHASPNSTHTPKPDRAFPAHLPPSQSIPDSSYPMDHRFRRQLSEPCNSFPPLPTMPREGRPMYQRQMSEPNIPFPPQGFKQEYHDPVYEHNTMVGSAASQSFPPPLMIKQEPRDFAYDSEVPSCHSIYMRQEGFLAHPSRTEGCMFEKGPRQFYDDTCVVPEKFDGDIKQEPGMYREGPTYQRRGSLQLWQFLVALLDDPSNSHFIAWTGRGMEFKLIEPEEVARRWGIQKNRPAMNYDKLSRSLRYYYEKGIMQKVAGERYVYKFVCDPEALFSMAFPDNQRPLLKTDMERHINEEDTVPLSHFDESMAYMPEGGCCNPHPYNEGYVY
How it was run: as §1

Q: How did the binding signal (FEV) turn out when CAAATC was run?
A: 1.16 fold enrichment (6-mer frequency, TF over GST control)

Q: And the binding signal (ETV5)?
A: 1.14 fold enrichment (6-mer frequency, TF over GST control)

Q: What about the binding signal (HSF1) of the same sequence?
A: 1.29 fold enrichment (6-mer frequency, TF over GST control)

Q: What about the binding signal (SPIC) of the same sequence?
A: 1.17 fold enrichment (6-mer frequency, TF over GST control)

Q: What about the binding signal (ELF4) of the same sequence?
A: 1.12 fold enrichment (6-mer frequency, TF over GST control)

Q: And the binding signal (ELK4)?
A: 1.17 fold enrichment (6-mer frequency, TF over GST control)

Q: What about the binding signal (ETV2) of the same sequence?
A: 1.1 fold enrichment (6-mer frequency, TF over GST control)

Q: And the binding signal (ELF3)?
A: 1.12 fold enrichment (6-mer frequency, TF over GST control)

Q: And the binding signal (CRX)?
A: 1.69 fold enrichment (6-mer frequency, TF over GST control)

Q: And the binding signal (ETV1)?
A: 1.15 fold enrichment (6-mer frequency, TF over GST control)

Q: CATTAT was tested. Which binding signal (FEV) did it give?
A: 1.18 fold enrichment (6-mer frequency, TF over GST control)

Q: And the binding signal (ETV5)?
A: 1.09 fold enrichment (6-mer frequency, TF over GST control)

Q: What about the binding signal (HSF1) of the same sequence?
A: 1.26 fold enrichment (6-mer frequency, TF over GST control)

Q: And the binding signal (SPIC)?
A: 1.25 fold enrichment (6-mer frequency, TF over GST control)

Q: And the binding signal (ELF4)?
A: 1.21 fold enrichment (6-mer frequency, TF over GST control)

Q: And the binding signal (ELK4)?
A: 1.28 fold enrichment (6-mer frequency, TF over GST control)

Q: What about the binding signal (ETV2) of the same sequence?
A: 1.05 fold enrichment (6-mer frequency, TF over GST control)

Q: And the binding signal (ELF3)?
A: 1.33 fold enrichment (6-mer frequency, TF over GST control)

Q: What about the binding signal (CRX) of the same sequence?
A: 1.65 fold enrichment (6-mer frequency, TF over GST control)

Q: And the binding signal (ETV1)?
A: 1.32 fold enrichment (6-mer frequency, TF over GST control)

Q: What does the source list for CTAAAC?
A: binding signal (FEV): 1.21 fold enrichment (6-mer frequency, TF over GST control); binding signal (ETV5): 1.18 fold enrichment (6-mer frequency, TF over GST control); binding signal (HSF1): 1.26 fold enrichment (6-mer frequency, TF over GST control); binding signal (SPIC): 1.18 fold enrichment (6-mer frequency, TF over GST control); binding signal (ELF4): 1.26 fold enrichment (6-mer frequency, TF over GST control); binding signal (ELK4): 1.26 fold enrichment (6-mer frequency, TF over GST control); binding signal (ETV2): 1.33 fold enrichment (6-mer frequency, TF over GST control); binding signal (ELF3): 1.18 fold enrichment (6-mer frequency, TF over GST control); binding signal (CRX): 1.47 fold enrichment (6-mer frequency, TF over GST control); binding signal (ETV1): 1.24 fold enrichment (6-mer frequency, TF over GST control)

Q: What does the source list for CTTTAA?
A: binding signal (FEV): 1.23 fold enrichment (6-mer frequency, TF over GST control); binding signal (ETV5): 1.24 fold enrichment (6-mer frequency, TF over GST control); binding signal (HSF1): 1.58 fold enrichment (6-mer frequency, TF over GST control); binding signal (SPIC): 1.36 fold enrichment (6-mer frequency, TF over GST control); binding signal (ELF4): 1.26 fold enrichment (6-mer frequency, TF over GST control); binding signal (ELK4): 1.28 fold enrichment (6-mer frequency, TF over GST control); binding signal (ETV2): 1.27 fold enrichment (6-mer frequency, TF over GST control); binding signal (ELF3): 1.39 fold enrichment (6-mer frequency, TF over GST control); binding signal (CRX): 2.25 fold enrichment (6-mer frequency, TF over GST control); binding signal (ETV1): 1.3 fold enrichment (6-mer frequency, TF over GST control)

Q: Which binding signal (FEV) does the source give for TACTTA here?
A: 1.12 fold enrichment (6-mer frequency, TF over GST control)

Q: And the binding signal (ETV5)?
A: 1.17 fold enrichment (6-mer frequency, TF over GST control)

Q: What about the binding signal (HSF1) of the same sequence?
A: 1.7 fold enrichment (6-mer frequency, TF over GST control)

Q: And the binding signal (SPIC)?
A: 1.12 fold enrichment (6-mer frequency, TF over GST control)

Q: What about the binding signal (ELF4) of the same sequence?
A: 1.21 fold enrichment (6-mer frequency, TF over GST control)

Q: What about the binding signal (ELK4) of the same sequence?
A: 1.25 fold enrichment (6-mer frequency, TF over GST control)

Q: What about the binding signal (ETV2) of the same sequence?
A: 1.16 fold enrichment (6-mer frequency, TF over GST control)

Q: What about the binding signal (ELF3) of the same sequence?
A: 1.33 fold enrichment (6-mer frequency, TF over GST control)

Q: And the binding signal (CRX)?
A: 2.6 fold enrichment (6-mer frequency, TF over GST control)

Q: And the binding signal (ETV1)?
A: 1.24 fold enrichment (6-mer frequency, TF over GST control)

Q: Which binding signal (FEV) does the source give for ACATTC here?
A: 1.21 fold enrichment (6-mer frequency, TF over GST control)

Q: And the binding signal (ETV5)?
A: 1.39 fold enrichment (6-mer frequency, TF over GST control)

Q: And the binding signal (HSF1)?
A: 2.56 fold enrichment (6-mer frequency, TF over GST control)

Q: And the binding signal (SPIC)?
A: 1.22 fold enrichment (6-mer frequency, TF over GST control)

Q: What about the binding signal (ELF4) of the same sequence?
A: 1.32 fold enrichment (6-mer frequency, TF over GST control)

Q: And the binding signal (ELK4)?
A: 1.22 fold enrichment (6-mer frequency, TF over GST control)

Q: What about the binding signal (ETV2) of the same sequence?
A: 1.23 fold enrichment (6-mer frequency, TF over GST control)

Q: What about the binding signal (ELF3) of the same sequence?
A: 1.31 fold enrichment (6-mer frequency, TF over GST control)

Q: What about the binding signal (CRX) of the same sequence?
A: 1.4 fold enrichment (6-mer frequency, TF over GST control)

Q: And the binding signal (ETV1)?
A: 1.29 fold enrichment (6-mer frequency, TF over GST control)

Q: TGGGCT was tested. Which binding signal (FEV) did it give?
A: 1.35 fold enrichment (6-mer frequency, TF over GST control)

Q: And the binding signal (ETV5)?
A: 1.4 fold enrichment (6-mer frequency, TF over GST control)

Q: What about the binding signal (HSF1) of the same sequence?
A: 1.19 fold enrichment (6-mer frequency, TF over GST control)

Q: What about the binding signal (SPIC) of the same sequence?
A: 1.28 fold enrichment (6-mer frequency, TF over GST control)

Q: What about the binding signal (ELF4) of the same sequence?
A: 1.36 fold enrichment (6-mer frequency, TF over GST control)

Q: What about the binding signal (ELK4) of the same sequence?
A: 1.29 fold enrichment (6-mer frequency, TF over GST control)

Q: And the binding signal (ETV2)?
A: 1.26 fold enrichment (6-mer frequency, TF over GST control)

Q: What about the binding signal (ELF3) of the same sequence?
A: 1.4 fold enrichment (6-mer frequency, TF over GST control)

Q: And the binding signal (CRX)?
A: 1.3 fold enrichment (6-mer frequency, TF over GST control)

Q: And the binding signal (ETV1)?
A: 1.42 fold enrichment (6-mer frequency, TF over GST control)

Q: For CCCCTT, which binding signal (FEV) is on record?
A: 1.57 fold enrichment (6-mer frequency, TF over GST control)

Q: And the binding signal (ETV5)?
A: 1.62 fold enrichment (6-mer frequency, TF over GST control)

Q: What about the binding signal (HSF1) of the same sequence?
A: 1.37 fold enrichment (6-mer frequency, TF over GST control)

Q: What about the binding signal (SPIC) of the same sequence?
A: 1.56 fold enrichment (6-mer frequency, TF over GST control)

Q: What about the binding signal (ELF4) of the same sequence?
A: 1.63 fold enrichment (6-mer frequency, TF over GST control)

Q: What about the binding signal (ELK4) of the same sequence?
A: 1.53 fold enrichment (6-mer frequency, TF over GST control)

Q: What about the binding signal (ETV2) of the same sequence?
A: 1.35 fold enrichment (6-mer frequency, TF over GST control)

Q: What about the binding signal (ELF3) of the same sequence?
A: 1.6 fold enrichment (6-mer frequency, TF over GST control)

Q: And the binding signal (CRX)?
A: 1.41 fold enrichment (6-mer frequency, TF over GST control)

Q: And the binding signal (ETV1)?
A: 1.63 fold enrichment (6-mer frequency, TF over GST control)
